Measured values reported in PubChem BioAssay AID1851 (National Center for Advancing Translational Sciences (NCATS), 2009).
The whole screen tested about 16,000 compounds, of which about 2,600 (16%) were called active. About 20% were inconclusive and are not listed. Only a sample is shown. Unmarked numbers belong to inactive results. Calls come from the whole dose curve; as a rule, active = well fitted curve in the direction sought with a large enough effect; inconclusive = small, poorly fitted or top-dose-only effect, or effect the other way; inactive = no such curve, though single readings can be large or run the other way.

biological target: Cytochrome P450 2D6 (Homo sapiens) (UniProt P10635); test: Cytochrome panel assay with activity outcomes; conditions: recombinant CYP, pro-luciferin dealkylation, luminescence, p450-cyp2d6; series mostly up to 57.1 µM; activity, negative = inhibition: at the top concentration
Sequence (P10635 whole entry, looked up): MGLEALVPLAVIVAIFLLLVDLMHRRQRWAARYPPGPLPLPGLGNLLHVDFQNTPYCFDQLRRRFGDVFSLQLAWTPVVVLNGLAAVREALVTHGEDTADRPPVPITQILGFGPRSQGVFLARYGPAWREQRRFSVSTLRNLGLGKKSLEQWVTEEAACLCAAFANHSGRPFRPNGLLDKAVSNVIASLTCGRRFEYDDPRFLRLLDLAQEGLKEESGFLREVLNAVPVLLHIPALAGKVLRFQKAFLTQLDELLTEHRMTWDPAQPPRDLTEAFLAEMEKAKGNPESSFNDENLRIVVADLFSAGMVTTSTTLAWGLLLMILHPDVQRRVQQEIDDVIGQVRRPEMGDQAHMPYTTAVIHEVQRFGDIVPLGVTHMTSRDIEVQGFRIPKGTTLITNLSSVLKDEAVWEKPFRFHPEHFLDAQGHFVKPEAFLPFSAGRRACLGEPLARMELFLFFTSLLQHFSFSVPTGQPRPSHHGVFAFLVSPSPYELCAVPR
% is set by controls: 0 for no effect and ±100 for the full control effect.

First: CC(=O)OCC(=O)[C@]12OC(C)(C)O[C@@H]1C[C@H]1[C@H]3CC=C4C[C@@H](O)CC[C@]4(C)[C@H]3CC[C@]12C
Second: C[C@@]12CC(=O)[C@@H]3[C@@H](CCC4=CC(=O)CC[C@]43C)[C@@H]1CC=C2CC(=O)O
The activity, negative = inhibition of the first is higher: 25.3% [at 11.4 µM] for the first, 17.8% [at 11.4 µM] for the second.

Compared with `N#CC(CC(=O)O)=C(c1ccccc1)c1ccccc1`, `O=C(O)CNC(=O)c1ccccc1O` is lower in activity, negative = inhibition: 9.93% [at 11.4 µM] for the first, 7.44% [at 11.4 µM] for the second.

Going from `Cn1c(=O)n2n(c1=O)[C@H]1[C@H](O)[C@H]3O[C@@H]3/C(=N/OC[C@@H](O)COCc3ccco3)[C@@H]1CC2` to `CC(C)=CCC/C(C)=C/CO/N=C1/C[C@@H](O)[C@@H](O)[C@@H]2[C@@H]3C(=O)N(C4CCCCC4)C(=O)[C@H]3CC[C@@H]12`, the activity, negative = inhibition falls from 15.6% [at 11.4 µM] to 2.55% [at 11.4 µM].

Going from `CC(C)(SCc1ccccc1)[C@H](N)C(=O)O` to `N[C@@H](CSCc1ccccc1)C(=O)O`, the activity, negative = inhibition falls from 1.44% [at 11.4 µM] to -7.04% [at 11.4 µM].

First: CCOC(=O)N/N=C1/C[C@@H](O)[C@@H](O)[C@@H]2[C@@H]3C(=O)N(C4CCCCC4)C(=O)[C@H]3CC[C@H]12
Second: O=C(NCc1cccnc1)[C@@H]1[C@@H](C(=O)O)[C@H]2CC[C@@H]1O2
The activity, negative = inhibition of the first is lower: -11.9% [at 11.4 µM] for the first, 8.3% [at 11.4 µM] for the second.

First: Cn1c(=S)c2[nH]c(SCCN3C(=O)c4ccccc4C3=O)nc2n(C)c1=O
Second: Cc1cc(C2(c3cc(C)c(O)c(C(=O)O)c3)OS(=O)(=O)c3ccccc32)cc(C(=O)O)c1O
The activity, negative = inhibition of the first is lower: 2.46% [at 11.4 µM] for the first, 5.11% [at 11.4 µM] for the second.

Compared with `N=C(N)SCCc1ccncc1`, `O=C(O)CNc1ccc(C(=O)O)cc1` is higher in activity, negative = inhibition: -9.64% [at 11.4 µM] for the first, 8.05% [at 11.4 µM] for the second.

First: c1ccc2c(CSCc3cccc4ccccc34)cccc2c1
Second: O=C(O)c1cc(N=Cc2ccccc2O)cc(C(=O)O)c1
The activity, negative = inhibition of the first is higher: 9.11% [at 11.4 µM] for the first, 7.13% [at 11.4 µM] for the second.

Compared with `Cn1c(=O)c(-c2ccc(Cl)cc2)nc2cnc(Oc3ccccc3)nc21`, `COc1ccc(-c2cc(C(=O)O)c3c(C)nn(-c4ccccn4)c3n2)cc1` is higher in “activity, negative = inhibition” value: -0.772% for the first, 2.51% for the second.

Compared with `CNC(=O)CCc1nc(-c2ccc(C(C)(C)C)cc2)no1`, `CC(C)(C)C(=O)Nc1ccnc(-c2cccnc2)n1` is higher in “activity, negative = inhibition” value: 1.62% for the first, 15.9% for the second.

Going from `Cc1nn(C(=O)c2ccco2)c(C)c1Sc1ccccc1` to `Cc1ccccc1C(C(=O)NCc1ccccc1)N(Cc1ccco1)C(=O)c1ccccn1` (stereo unspecified), the “activity, negative = inhibition” value falls from -15.5% to -16.9%.

First: Cn1cc(-c2nc3cnc(N4CCNCC4)nc3n(C)c2=O)c2ccccc21
Second: CN1CCN(c2ncc3ncc(=O)n(Cc4cccs4)c3n2)CC1
The “activity, negative = inhibition” value of the first is higher: -6.12% for the first, -10.8% for the second.

First: CC(C)OP(=O)(OC(C)C)C(NC(=O)c1ccc(Br)cc1)c1ccccc1 (stereo unspecified)
Second: Cc1cccc(N(NC(=O)C(C)(C)O)C(=O)c2ccccc2)c1
The “activity, negative = inhibition” value of the first is higher: 3.63% for the first, 3.13% for the second.

Going from `Cc1cnc(C(=O)OCC(=O)NC(C)C)cn1` to `COC(=O)[C@@H]1C[C@H]1[C@@H](NC(=O)c1cnccn1)c1ccccc1`, the “activity, negative = inhibition” value falls from -1.58% to -19.4%.

First: Cc1ccccc1OCC(=O)NC(=S)Nc1ccc(Br)c(C)n1
Second: Cc1nn(C)cc1C(=O)NNC(=S)Nc1ccccc1
The “activity, negative = inhibition” value of the first is higher: 5.94% for the first, -1.67% for the second.

First: Cc1nc2c(ccc3nc(NC(=O)c4ccc(S(=O)(=O)N(C)C)cc4)sc32)s1
Second: Cc1ccc(S(=O)(=O)Nc2nc3ccccc3nc2N2CCc3ccccc3C2)cc1
The “activity, negative = inhibition” value of the first is higher: -2.32% for the first, -14.3% for the second.

Compared with `CC1CCCC(C)N1C(=O)c1cc(-c2ccc(Cl)c(Cl)c2)on1` (stereo unspecified), `O=C(Nc1cnn(Cc2ccc(Cl)cc2Cl)c1)c1cc(-c2cccs2)on1` is higher in “activity, negative = inhibition” value: -10.3% for the first, -9.02% for the second.

Going from `Cc1ccccc1C1C(C#N)=C2N=C(N)c3c(sc4c3CCCCC4)N2C2=C1C(=O)CC(C)(C)C2` (stereo unspecified) to `Cc1ccc(C2CC(=O)c3cnc(N4CCc5ccccc5C4)nc3C2)cc1` (stereo unspecified), the “activity, negative = inhibition” value rises from 1.58% to 3.43%.

First: CCCCN1C(=O)CCC(C(=O)O)C1c1ccccc1 (stereo unspecified)
Second: C=CC(=O)NC(C)(C)Cc1ccccc1
The “activity, negative = inhibition” value of the first is lower: -3.9% for the first, -1.92% for the second.

Compared with `CCc1ccc(/C=C\C(=O)N2CCc3ccccc3C2)cc1`, `CCN1CCN(Cc2ccc(NC(=O)Nc3cccs3)cc2)CC1` is lower in “activity, negative = inhibition” value: -12.9% for the first, -18.6% for the second.

Going from `Cc1cc(NC(=O)c2nn(C)c(C)c2[N+](=O)[O-])no1` to `CCNC(=S)NNC(=O)c1cc(C)on1`, the “activity, negative = inhibition” value falls from 14.3% to 1.44%.

Compared with `CC(C)(C)C(=O)N(CCN(C(=O)C(C)(C)C)c1ccccc1)c1ccccc1`, `Cc1nc2ccccc2c(=O)n1NC(=O)c1ccccc1Cl` is lower in “activity, negative = inhibition” value: 11.6% for the first, -4.16% for the second.

Going from `O=C(CCC(=O)OCc1ccc(C(=O)Oc2ccccc2)cc1)Nc1cccc2ccccc12` to `CCOc1ccc(-c2nn(-c3ccccc3)cc2/C=C(\C#N)S(=O)(=O)c2ccccc2)cc1C`, the “activity, negative = inhibition” value rises from -18% to 6.66%.

Compared with `COC(=O)[C@@]1(Cc2ccc(F)cc2)[C@@H]2[C@@H](CC(=O)[C@H]2CC(=O)C(=O)N(C)C)CN1C(=O)c1ccccc1`, `Cc1ccc(CNC(=O)CCNS(=O)(=O)c2ccc3c(c2)c(=O)n(C)c(=O)n3C)cc1` is lower in “activity, negative = inhibition” value: 1.19% for the first, -11.3% for the second.

Compared with `CCCCCCCCCn1cc(C(C)=O)c(=O)[nH]c1=O`, `CN(C)CCCNC(=O)CCc1nc2ccccc2c(=O)[nH]1` is lower in “activity, negative = inhibition” value: 6.59% for the first, -8.88% for the second.

Compared with `COc1cccc(OC)c1/C(O)=C(\C#N)c1nc2ccccc2[nH]1`, `N#Cc1ccc(-c2ccc(F)cc2)nc1Sc1ccccc1` is lower in “activity, negative = inhibition” value: -4.28% for the first, -6.07% for the second.

First: CCS(=O)(=O)N1CCC(C(=O)NCC2CCCO2)CC1 (stereo unspecified)
Second: CCCCC(=O)Nc1nnc(SCC(=O)NC2CCCC2)s1
The “activity, negative = inhibition” value of the first is higher: 10.9% for the first, 8.09% for the second.

Compared with `O=C1OCCC1Sc1nnc(-c2ccc(O)cc2)o1` (stereo unspecified), `O=C(O)Cc1c[nH]c2ccc(O)cc12` is higher in “activity, negative = inhibition” value: -8.18% for the first, 3.43% for the second.

Going from `CCOc1ccc(C(Nc2ccc(C)cc2)P2(=O)OCC(C)(C)CO2)cc1` (stereo unspecified) to `Cc1ccc(NC(=O)c2nnn(-c3cc(C)cc(C)c3)c2N)cc1`, the “activity, negative = inhibition” value falls from 17.8% to -35.7%.

Going from `CC(C)CC(=O)Nc1ccc2c(c1)oc1ccccc12` to `Cn1c(=O)c2cc(S(=O)(=O)NCCC(=O)Nc3ccc(Cl)cc3)ccc2n(C)c1=O`, the “activity, negative = inhibition” value rises from -15.8% to -13.9%.

Compared with `COc1ccc(C(=O)NC(CO)c2nnc(SCc3ccc(Cl)c(Cl)c3)n2C)cc1` (stereo unspecified), `Cc1cccc(CNc2ccnc(-c3ccc(C(=O)N(C)C)cc3)n2)c1` is higher in “activity, negative = inhibition” value: -29.4% for the first, -6.1% for the second.

Going from `Cc1ccccc1-c1cc(NCc2cccnc2)ncn1` to `CC(=O)Nc1ccnc(-c2cccnc2)n1`, the “activity, negative = inhibition” value rises from -18.7% to -2.93%.

First: O=[N+]([O-])c1ccccc1/C=N/n1c(COc2ccccc2)n[nH]c1=S
Second: O=C1C2Sc3[nH]c(=O)sc3C(c3ccccc3)C2C(=O)N1c1ccccc1 (stereo unspecified)
The “activity, negative = inhibition” value of the first is lower: -29.2% for the first, -14.8% for the second.

First: Cc1ccc(/C=N/n2cnnc2)s1
Second: Cc1nc2cnc(N(C)C)nc2n(C2CC2)c1=O
The “activity, negative = inhibition” value of the first is lower: -11.6% for the first, -4.46% for the second.

Going from `O=C1C(C2=NC(C(=O)O)C3C(=O)N(c4ccc(Cl)cc4)C(=O)C23)=C(O)c2ccccc21` (stereo unspecified) to `FC(F)(F)c1nnc(-c2ccccc2)nc1Sc1ccccc1`, the “activity, negative = inhibition” value falls from -3.63% to -29.5%.

`CC(=O)OC[C@@H]1O[C@@H](O/N=C2/C[C@@H](O)[C@@H](O)[C@@H]3[C@@H]4C(=O)N(C5CCCCC5)C(=O)[C@H]4CC[C@H]23)[C@H](OC(C)=O)[C@H](OC(C)=O)[C@@H]1OC(C)=O` was tested, and the AC50 was 3.98 µM (active).
`CCCCCCN1Cc2ccccc2C1` was tested, and the AC50 was 3.55 µM (active).
In the case of `Cc1ccc2[nH]c3c(N4CCc5ccccc5C4)ncnc3c2c1`, the AC50 is reported as 0.708 µM (active).
`CN(C(=O)CN(CCO)CC(=O)N(C)C(C)(C)Cc1ccccc1)C(C)(C)Cc1ccccc1` was tested, and the AC50 was 3.16 µM (active).
`CCSC1=C(C#N)C2(CCCCC2)C(C#N)=C(N)N1` was tested, and the AC50 was 15.8 µM (active).
For `CN(CCCNC(=O)c1cccn2c(=O)c3ccccc3nc12)Cc1ccccc1`, the AC50 was 2.24 µM (active).
With `Cn1c(O)c(C(C#N)=C2N=c3ccccc3=N2)c2ccccc21` the AC50 was 7.08 µM (active).
In the case of `O[C@H](C[C@@H]1CCCCN1)c1ccc2c(c1)oc1ccccc12`, the AC50 is reported as 0.1 µM (active).
In the case of `O=C(Nc1ccnc(-c2cccnc2)n1)c1cccc(Cl)c1Cl`, the AC50 is reported as 2.24 µM (active).
For `c1ccc(CNc2ccnc(-c3cccnc3)n2)cc1`, the AC50 was 1.26 µM (active).
`Cc1ccccc1-c1nccc(NCc2cccnc2)n1` was tested, and the AC50 was 20 µM (active).
In the case of `Cc1cccc(CNc2ccnc(-c3cccnc3)n2)c1`, the AC50 is reported as 0.631 µM (active).
For `Cn1c(=O)c2cc(S(=O)(=O)NCCC(=O)NCCc3ccc(Cl)cc3)ccc2n(C)c1=O`, the AC50 was 15.8 µM (active).
For `c1ccc2c(CSCCc3ccncc3)cccc2c1`, the AC50 was 0.398 µM (active).
With `Clc1ccc(CSCCc2ccncc2)cc1Cl` the AC50 was 0.316 µM (active).
With `c1ccc(CSCCc2ccncc2)cc1` the AC50 was 1.26 µM (active).
With `COc1cccc(-c2cncnc2NCCc2c[nH]c3ccc(OC)cc23)c1` the AC50 was 2.51 µM (active).
For `COc1ccc2[nH]cc(CCNc3ncncc3-c3cccc(NS(C)(=O)=O)c3)c2c1`, the AC50 was 3.16 µM (active).
In the case of `COc1ccc2[nH]cc(CCNc3ncncc3-c3cccnc3)c2c1`, the AC50 is reported as 12.6 µM (active).

Going from `CO[C@]1(NC(=O)C2SC(=C(C(N)=O)C(=O)O)S2)C(=O)N2C(C(=O)O)=C(CSc3nnnn3C)CS[C@H]21` (stereo partly specified) to `C[C@H](Oc1ccccc1)C(=O)N[C@@H]1C(=O)N2[C@@H]1SC(C)(C)[C@@H]2C(=O)O`, the “activity, negative = inhibition” value falls from 1.2% [at 25.6 µM] to -1.89% [at 25.6 µM].

Compared with `CCN[C@@H]1C[C@H](C)S(=O)(=O)c2sc(S(N)(=O)=O)cc21`, `COc1cc2nc(N(C)CCCNC(=O)[C@@H]3CCCO3)nc(N)c2cc1OC` is lower in “activity, negative = inhibition” value: 1.58% [at 25.6 µM] for the first, -16% [at 25.6 µM] for the second.

First: CC(=O)Oc1cc(C(F)(F)F)ccc1C(=O)O
Second: C[C@@H]1CCc2cc(F)cc3c(=O)c(C(=O)O)cn1c23
The “activity, negative = inhibition” value of the first is lower: 2.6% [at 25.6 µM] for the first, 6.54% [at 25.6 µM] for the second.

`C[C@@]12CCC(=O)C=C1CC[C@@H]1[C@@H]2[C@H](O)C[C@]2(C)[C@@H]1CC[C@]2(O)C(=O)CO` was tested, and the “activity, negative = inhibition” value was 2.89% [at 25.6 µM].
